An excerpt weighted towards active compounds, which were near 3.8% of everything screened.
esBAF inh – blocks esBAF chromatin remodeling in mouse ES cells; AID 602393; actives 2% (n = 350,000); Bmi1-luciferase knock-in reporter, 24 h; 100% = twice the neutral-well signal; reporter increase, % at 12.5 µM; in the data active means activation above about 40%; inconclusive means no clear call, values can overlap the other calls;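 further: 0% = median of the plate's neutral control wells and 100% = double that signal; a rise in the Bmi1 reporter signal indicates esBAF inhibition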
Wnt bcat act – activators of Wnt/beta-catenin signaling; Wnt/beta-catenin reporter cell assay, activator, plate reader; activation, % at 9.35 µM; actives 1.2% (n = 300,000); AID 743398; in the data active means activation above about 30%, passing the limit was not always enough; inconclusive means no clear call, values can overlap the other calls;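 further: 0% = neutral control wells and 100% = positive control wells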
HSF1 inh – HSF1 inhibition. NIH3T3-HGL HSE-luciferase, MG132-induced, luminescence 8 h; active compounds read low. AID 2098. activity change, negative = inhibition, % at 7.5 µM (by protocol). actives 0.77% (n = 300,000);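 active means more than half of replicate wells show activity change below -50%, luminescence cut by over half; inconclusive means some wells, but at most half, below -50%; inactive means no replicate well below -50%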;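 further: luciferase reports HSF-1 transcriptional activity via heat shock element; 0% = median of DMSO wells and -100% = zero luminescence signal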
MITF act – increases MITF-driven TRPM1 promoter luciferase signal; SK-MEL-5 TRPM1-promoter luciferase, 24 h; % of positive control, neutral wells = 0; activation, % at 12.5 µM; actives 0.75% (n = 300,000); AID 588334;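 active means mean activation of at least 80% with every replicate also reaching 80%; inconclusive means mean reaches 80% but some replicate falls short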;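 further: 0% = neutral control wells and 100% = parthenolide positive control wells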
HSF-1 act – increases HSF-1 driven luciferase reporter signal; NIH3T3-HGL HSF-1 luciferase reporter, MG132, 8 h; 100% = twice DMSO control signal; activation, % at 9 µM; actives 1.7% (n = 300,000); AID 504408;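 active means mean replicate activation of at least 50% with a set share of replicates each reaching 50%; inconclusive means only one of those two conditions met; inactive means mean below 50% and too few replicates reaching it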;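 further: 0% = median of the neutral control wells and 100% = twice that signal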
Numbers without * were called inactive; ? = inconclusive; nt = no result given.

SMILES | esBAF inh | Wnt bcat act | HSF1 inh | MITF act | HSF-1 act
C[C@H]1CN([C@@H](C)CO)C(=O)c2cc(NC(=O)C3CC3)ccc2O[C@H]1CN(C)Cc1ccc(Cl)c(Cl)c1 | 2 | nt | nt | nt | nt
Cn1cc(C(=O)N/N=C/C=C/c2ccccc2)ccc1=O | -14 | -2 | -8 | -2 | 2
COc1ccc(N2C(=O)c3ccccc3NC2c2ccc(OC)c(Cn3nnc4ccccc43)c2)cc1 (stereo not drawn) | nt | nt | 18 | 53 | 44
CCn1c(CNc2ccc(Cl)cc2)nnc1SCC(=O)NCc1ccccc1 | -1 | nt | 44 | -17 | 60*
COc1ccc(S(=O)(=O)n2ccc(-c3cnc(-c4ccccc4)s3)n2)cc1 | 21 | 41* | 22 | 59 | 20
O=C(Nc1nc2ccc(F)cc2s1)C1=COCCO1 | -68 | -3 | -8 | -25 | -9
NNC(=O)c1ccc(COc2ccc3ccccc3c2)cc1 | nt | 33* | 17 | 30 | 21
O=C(N/N=C/c1ccc2c(c1)OCCO2)c1ccncc1 | nt | 4 | 1 | nt | -1
CC(=O)Nc1ccc(NC(=O)c2ccc(-c3ccccc3Cl)o2)cc1 | 43* | 4 | nt | 57 | nt
CCCNC(=O)N[C@@H]1CC[C@H](CC(=O)NC2CCC2)O[C@@H]1CO | -2 | nt | nt | nt | nt
CC[n+]1c(/C=C/c2ccc(OC)c(OC)c2)ccc2ccccc21 | 80* | 8 | -25 | nt | -33
CO[C@H]1CN(C)C(=O)c2ccc(NC(=O)Nc3ccccc3)cc2OC[C@H](C)NC[C@H]1C | 0 | nt | nt | nt | nt
COc1ccc(Oc2ccc(/C=C/C(=O)c3ccc(O)cc3)cc2[N+](=O)[O-])cc1 | nt | -1 | 34 | -81 | 77*
O=C(Nc1ccc2c(c1)OCO2)c1ccc(CO)cc1 | 38 | 48* | nt | 35 | nt
c1ccc(COc2ccc(OCCn3cncn3)cc2)cc1 | 68* | nt | 11 | ? | 26
CCNC(=O)/C(C#N)=C/c1c(N(Cc2ccccc2)Cc2ccccc2)nc2ccccn2c1=O | nt | -5 | 22 | 0 | 66*
COc1ccccc1CNc1nc2cc(-c3ccccc3C)sc2c(=O)n1C | 10 | -3 | nt | nt | nt
Cc1ccnc(Nc2nc(-c3ccc(O)cc3O)cs2)c1 | 79* | 16 | -4 | nt | 1
COc1ccc(Br)cc1/C=N/NC(=O)CN1CCCCC1 | -1 | -1 | 3 | nt | 4
C[C@@H]1CN([C@@H](C)CO)C(=O)c2cc(NS(=O)(=O)c3ccc(F)cc3)ccc2O[C@@H](C)CCCCO[C@H]1CN(C)C(=O)CCC(F)(F)F | 9 | nt | nt | nt | nt
O=C(Nc1ccc([N+](=O)[O-])cc1)c1cccc([N+](=O)[O-])c1 | 0 | 40* | nt | nt | nt
Cc1cccc(NC(=S)N/N=C/c2c[nH]c3ccccc23)c1 | 88* | 10 | 24 | -8 | ?
C[C@@H]1CN([C@@H](C)CO)C(=O)c2cccc(NC(=O)C3CC3)c2O[C@H]1CN(C)Cc1ccc2c(c1)OCO2 | -3 | nt | nt | nt | nt
Cc1ccc(C(=O)NC(C)CCc2ccccc2)cc1S(=O)(=O)N1CCOCC1 (stereo not drawn) | 12 | -3 | nt | -17 | nt
CCCOc1ccc(C(=O)NCC2OCCc3ccccc32)cc1OC (stereo not drawn) | nt | nt | -4 | -3 | 10
SMILES | esBAF inh | Wnt bcat act | HSF1 inh | MITF act | HSF-1 act
COc1ccc(C(CNC(=O)c2cccn2C)N2CCOCC2)cc1 (stereo not drawn) | 57* | 18 | nt | 44 | nt
CNC[C@H]1Oc2ncc(C#Cc3ccccc3F)cc2C(=O)N([C@@H](C)CO)C[C@H]1C | 2 | nt | nt | nt | nt
COc1ccccc1C(=O)OCC(=O)NC(=O)NC1CCCC1 | -7 | -1 | nt | -4 | nt
CCC1CCCCN1S(=O)(=O)c1ccc(NC(=O)c2nc(S(C)(=O)=O)ncc2Cl)cc1 (stereo not drawn) | -89 | -9 | -84* | -101 | -84
C=CCn1c(C)cc(C(=O)COc2ccc(C)nc2[N+](=O)[O-])c1C | nt | -17 | -54* | -27 | -60
O=C(Nc1ccccc1Cl)NC1CCCCCCC1 | 59* | 16 | nt | 53 | nt
CO[C@H]1CN(C)C(=O)c2cc(NC(=O)NC(C)C)ccc2OC[C@@H](C)N(C)C[C@@H]1C | -2 | nt | nt | nt | nt
O=C(Cn1ncc(Cl)c(Cl)c1=O)N1CCN(Cc2ccccc2)CC1 | nt | -6 | 55 | -98 | 55*
Cc1cc2c(cc1C)CN(c1ccccc1)C2 | 48* | 49* | 26 | 96* | 56*
C[C@@H]1CN([C@@H](C)CO)C(=O)Cc2cc(NS(=O)(=O)c3ccccc3)ccc2O[C@H]1CN(C)CC1CCCCC1 | 2 | nt | nt | nt | nt
C[C@@H]1CN([C@H](C)CO)C(=O)c2cc(C#Cc3ccccn3)cnc2O[C@@H]1CN(C)C(=O)c1ccccn1 | -3 | nt | nt | nt | nt
O=C(CCN1C(=O)C2CCCCC2C1=O)Nc1nc2ccc(F)cc2s1 (stereo not drawn) | -32 | ? | nt | 37 | nt
COCCn1c(C)cc(/C=N/NC(=O)c2cc3ccccc3cc2O)c1C | 47* | nt | nt | 13 | nt
CCCCN1CN(S(=O)(=O)c2cccs2)c2nc3ccccc3nc21 | nt | nt | -6 | nt | -4
CC(=O)c1c(C)nn(-c2ccccc2)c1C | nt | 4 | -1 | nt | 5
Cc1cc(C)c(S(=O)(=O)N2CCCC(C(=O)NCCC3=CCCCC3)C2)c(C)c1 (stereo not drawn) | -6 | -2 | 27 | -7 | 60*
Cc1noc(C)c1NC(=O)N(C)C[C@@H]1Oc2ccc(NC(=O)Cc3ccccc3)cc2CC(=O)N([C@@H](C)CO)C[C@@H]1C | 0 | nt | nt | nt | nt
COCC1CCCN(C(=O)c2cc(COc3ccc(C(C)=O)cc3)on2)C1 (stereo not drawn) | 70* | 36* | 41 | 47 | 47
CN1C(=O)c2cc(NC(=O)c3ccc(C(F)(F)F)cc3)ccc2OC[C@H]2O[C@H](CC(=O)O)CC[C@@H]21 | 2 | nt | nt | nt | nt
O=C(Nc1nccs1)[C@H]1[C@H](CO)[C@H]2Cn3c(cccc3=O)[C@@H]1N2C(=O)C1CCC1 | -8 | nt | nt | nt | nt
COc1ccc(-c2cc(C(F)(F)F)nc(S(=O)(=O)CCC(=O)N3CCOCC3)n2)cc1 | 3 | nt | 79 | -20 | 106*
O=C(NCc1ccccn1)Nc1ccc2c(c1)OCO2 | 51* | 17 | 11 | 18 | 22
N#C/C(=C\c1cccc([N+](=O)[O-])c1)C(=O)Nc1cccnc1 | nt | 0 | 3 | -6 | 21
CCCSc1nnc(-c2c[nH]c3ccccc23)n1C | 44* | -21 | 9 | 40 | 16
C/C=C/Cn1cccc(C(=O)Nc2ccc(OC)cc2)c1=O | nt | -1 | 12 | 9 | 15
CC(=O)OCC(=O)NCC(=O)c1c[nH]c2ccccc12 | 0 | 2 | -61* | -4 | -70
O=C(CSc1nnc(-c2ccccn2)o1)Nc1ccccc1F | -9 | 37* | 9 | 12 | 23

Bioassay records: PubChem, Broad Institute
